# Compounds with a hit are over-represented: about 2.9% of the library has one in this group of screens.
# Vif imaging: inhibitors of HIV Vif; inhibition, % at 7.49 µM; 340,000 tested, 0.35% active; HEK293T cells, Vif self-association by quenched fluorescence, imaging, 24 h; AID 602346; in the data active means inhibition above about 50%, passing the limit was not always enough; inconclusive means no clear call, values can overlap the other calls; inactive means below about 31%
# Wnt bcat act: activators of Wnt/beta-catenin signaling | Wnt/beta-catenin reporter cell assay, activator, plate reader | activation, % at 9.35 µM | 300,000 tested, 1.2% active | AID 743398; in the data active means activation above about 30%, passing the limit was not always enough; inconclusive means no clear call, values can overlap the other calls;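 further: 0% = neutral control wells and 100% = positive control wells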
# PvdQ inh: P. aeruginosa PvdQ acylase inhibition. purified PvdQ acylase, fluorescence plate reader. inhibition, % at 10 µM. 340,000 tested, 0.063% active. AID 488965; in the data active means inhibition above about 30%, passing the limit was not always enough; inconclusive means no clear call, values can overlap the other calls;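 further: 0% = vehicle neutral wells and 100% = reference inhibitor wells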
# Glyco luc inh: N-linked glycosylation inhibition | D54 ERlucT glycosylation luciferase reporter, 24 h; percent of 100 nM tunicamycin response | reporter increase, % at 12.5 µM | 360,000 tested, 0.23% active | AID 588692;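 active means mean luciferase reporter signal, scaled so untreated is 0 and the glycosylation-blocking control 100, at or above a set limit in every replicate; inconclusive means mean reaches the limit but not every replicate does; inactive means mean below the limit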;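 further: luciferase carries N-glycosylation sites so blocking glycosylation raises the light; 0% = median of neutral control wells and 100% = median of 100 nM tunicamycin wells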
# MITF act: increases MITF-driven TRPM1 promoter luciferase signal; SK-MEL-5 TRPM1-promoter luciferase, 24 h; % of positive control, neutral wells = 0; activation, % at 12.5 µM; 300,000 tested, 0.75% active; AID 588334;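 active means mean activation of at least 80% with every replicate also reaching 80%; inconclusive means mean reaches 80% but some replicate falls short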;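 further: 0% = neutral control wells and 100% = parthenolide positive control wells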
# esBAF inh: SWI/SNF esBAF complex inhibition. mouse ES cells, Bmi1-luciferase knock-in reporter, 24 h; 100% = twice the neutral-well signal. reporter increase, % at 12.5 µM. 350,000 tested, 2% active; in the data active means activation above about 40%; inconclusive means no clear call, values can overlap the other calls;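 further: 0% = median of the plate's neutral control wells and 100% = double that signal; a rise in the Bmi1 reporter signal indicates esBAF inhibition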
# Active calls of the source: *; ? = inconclusive; / = no result shown.
SMILES,Vif imaging,Wnt bcat act,PvdQ inh,Glyco luc inh,MITF act,esBAF inh
COc1ccc(CCN2C(=O)C=CC2=O)cc1OC,3.4,-7.6,-20.8,-7.4,/,/
O=C(COC(=O)c1cccnc1Cl)Nc1ccc2c(c1)OCCO2,1.7,19.7,-11.3,1.2,11.3,3.7
CC1CCN(C(=O)CN2C(=O)c3ccccc3S2(=O)=O)CC1,3.1,48.4*,-17.1,-9.1,-7.2,-32.5
Cc1cc(NC(=O)c2noc3c2CCc2ccccc2-3)no1,8.3,10.3,-3.5,1.1,25.1,40.0
CCOc1ccc(Br)cc1C(=O)Nc1ccc(C(=O)NCC(C)C)cc1,-3.2,1.0,4.0,114.9*,4.1,/
Cc1c(C(=O)N2CCc3ccccc32)oc2c1C(=O)CC(C)(C)C2,-7.3,-1.9,-6.2,-4.2,?,52.5*
Cc1noc(C)c1S(=O)(=O)Nc1ccc2c(c1)CC(=O)N([C@H](C)CO)C[C@@H](C)[C@@H](CN(C)Cc1ccc3c(c1)OCO3)O2,/,/,/,/,/,5.6
O=C(NNC(=O)c1ccc(NC(=O)c2ccccc2)cc1)c1ccc(F)cc1,-0.5,-1.1,-1.3,-4.1,-7.8,-5.5
O=C(O)[C@@H]1[C@@H](CO)[C@@H]2Cn3c(ccc(-c4cncnc4)c3=O)[C@@H]2N1C(=O)C1CCC1,/,/,/,/,/,-0.7
O=C(Nc1ccc2c(c1)OCCO2)N1CCN(Cc2ccccc2)CC1,-2.7,24.6,-24.7,-1.0,58.9,55.3*
COc1ccc(Br)cc1C(=O)Nc1ccc(C(=O)NCC(C)C)cc1,?,-2.0,-3.5,0.2,6.9,-11.6
CC1CCC(C(C)C)C(OC(=O)COC(=O)c2ccc(=O)[nH]c2)C1 (stereo not given),-8.5,-3.3,-3.7,1.1,4.4,0.7
O=C(Nc1ccc(Br)cc1)NC1CCCCCCC1,-8.2,46.6*,-4.7,-11.9,?,/
Cc1ccc2c(c1)sc1nc(=O)n(-c3ccccc3)c(=O)n12,-2.7,54.8*,-7.0,-13.4,47.8,/
O=C(c1cc(COc2cccc(C(F)(F)F)c2)on1)N1C[C@H]2CC[C@H]1C2,-1.2,13.0,-16.4,3.2,65.1,58.0*
CSc1nc2ccccc2cc1/C=C(\C#N)c1cccc(Cl)c1,62.8*,/,-9.3,17.4,-9.7,-16.6
O=C(Nc1ccc2c(c1)CCC2)c1ccc(F)c(S(=O)(=O)N2CCOCC2)c1,-12.4,83.0*,13.4,-2.5,13.7,/
CS(=O)(=O)Nc1ccc2c(c1)[C@@H]1C[C@@H](CC(=O)N3CCOCC3)O[C@H](CO)[C@@H]1O2,/,/,/,/,/,-6.5
CCc1nnc2n1N=C(c1ccc(OC)cc1)CS2,-12.9,/,2.4,36.9*,-2.4,-6.5
CC(C)NC(=O)N(C)C[C@H]1Oc2c(cccc2N(C)C)C(=O)N([C@@H](C)CO)C[C@H]1C,/,/,/,/,/,1.3
O=[N+]([O-])c1ccccc1N/N=C\c1ccccc1F,-2.1,57.0*,-6.0,-7.2,74.9,63.3*
O=C(NCC1CCCO1)c1cc(-c2ccccc2F)no1 (stereo not given),-4.5,26.1,-15.8,1.9,26.8,56.8*
Cc1ccc2c(c1)COc1c3ccc(C(=O)N[C@@H](C)CO)cc3nn1-2,/,18.1,-9.6,-4.7,77.5,62.0*
O=C(/C=C/c1c[nH]c2ccccc12)c1ccccc1,4.9,/,-9.6,-2.2,33.2,/
CCN(C(=O)C1=COCCO1)c1nc2c(C)cccc2s1,-11.2,-4.4,2.6,-0.2,71.4,48.0*
SMILES,Vif imaging,Wnt bcat act,PvdQ inh,Glyco luc inh,MITF act,esBAF inh
COc1ccc(CN(C)C[C@H]2OCCCC[C@H](C)Oc3ccc(NC(=O)Nc4cccc5ccccc45)cc3C(=O)N([C@@H](C)CO)C[C@@H]2C)cc1,/,/,/,/,/,-3.0
O=C(Nc1ccccc1)Nc1ccc2nnsc2c1,-17.9,24.0,-10.6,-3.4,?,73.1*
COC(=O)[C@H]1[C@H](CO)[C@H]2Cn3c(ccc(-c4ccccc4F)c3=O)[C@H]2N1Cc1ccncc1,/,/,/,/,/,-3.4
CCCCn1c(SC(C)C(=O)c2ccc(OC)cc2)nc2cc(S(N)(=O)=O)ccc21 (stereo not given),-0.3,/,9.0,-1.8,2.8,-5.3
Cc1sc2nc3ccc(N4CCCC4)nn3c(=O)c2c1C,/,4.7,-0.5,1.2,31.0,52.4*
O=C(Nc1sc2c(c1C(=O)O)CCCCC2)c1ccco1,10.4,/,-5.2,-7.8,/,10.5
COc1ccc(NC(=O)N(C)C[C@@H]2Oc3ccc(NS(C)(=O)=O)cc3CC(=O)N([C@H](C)CO)C[C@H]2C)cc1,/,/,/,/,/,1.8
NC(=O)c1oc2ccccc2c1NC(=O)c1nc2ccccc2s1,/,/,-15.2,-1.8,59.9,62.9*
O=C(Nc1ccccc1)NC1CCCCC1,/,/,-8.2,-1.6,25.7,46.1*
CC(C)NC(=O)N1C[C@@H]2[C@H](c3ccccc31)[C@@H](CO)N2C(=O)Nc1cccc(F)c1,/,/,/,/,/,-4.0
O=C(CSC1=NS(=O)(=O)c2ccccc21)Nc1ccccc1,-2.3,-22.1,-35.4,4.5,-48.4,50.1*
CN1C(c2ccc(F)cc2)=CS/C1=C(/C#N)c1nnc(N2CCOCC2)n1-c1ccccc1,-4.6,-1.0,-12.1,-0.3,15.8,/
NC(=O)c1cc2ccc(O)cc2oc1=NCc1ccccc1,26.6,-4.0,-11.9,-8.6,18.3,44.6*
Cc1ccc2nc(N(CCN(C)C)C(=O)c3ccc4ccccc4c3)sc2c1,8.3,/,-6.0,-3.6,12.5,7.3
COc1ccc(/C=C(/C#N)S(=O)(=O)c2ccc(C)cc2)cc1,9.3,-1.0,-8.0,-1.3,/,-8.0
COc1ccccc1/C=C1/SC(=S)N(C(C)C(=O)NC2C=CS(=O)(=O)C2)C1=O (stereo not given),55.2*,-0.3,4.4,4.5,-0.2,7.1
O=C(COC(=O)c1c(Cl)cccc1Cl)NC1CCCCC1,0.8,0.1,6.4,-3.0,4.8,/
CCOC(=O)N1CCN(C(=O)c2ccc3oc(CCc4ccccc4)nc3c2)CC1,-7.4,0.4,/,-2.4,/,22.0
Cc1cccc(/C=C/c2ccccc2)n1,-2.7,46.4*,/,-4.8,/,51.3*
C[C@H]1CN([C@@H](C)CO)C(=O)c2cccc(NS(=O)(=O)c3cccs3)c2O[C@H]1CN(C)CC1CCCCC1,/,/,/,/,/,-0.6
CNC(=O)c1c(NC(=O)c2nc3ccccc3s2)sc2c1CCC2,-12.7,/,4.0,2.7,?,74.8*
Cc1nc(C2COc3ccccc3O2)sc1C(=O)O (stereo not given),-5.6,12.3,-10.9,0.0,37.4,45.0*
O=[N+]([O-])c1ccc(C2CC(c3ccccc3)=Nc3ccccc3S2)cc1 (stereo not given),0.8,9.1,-8.0,1.3,18.5,6.7
CC(C)C(c1nnnn1Cc1cccs1)N1CCN(C2CCCC2)CC1 (stereo not given),21.7,-3.0,-11.6,-4.4,4.7,-5.5
COC(=O)C1=C(Nc2ccccc2NC(=O)c2ccccc2C(=O)O)CSC1,-2.2,41.5*,6.4,1.2,-5.7,26.2

# Source: PubChem BioAssay
